Values joined by “and” are separate entries in the source; they are usually repeats but may differ in a detail not shown here. Equal values may be shown once. Some compounds were tested as several samples or in several runs, with calls that do not always agree. Active and inactive are the calls of the source. Unless noted, the call rests on the fitted dose curve; in most records, active means well fitted curve in the direction sought with a large enough effect in the repeat runs; inconclusive means weak or mixed curves; inactive means no such curve, though single readings can be large; an effect the other way counts as inactive or inconclusive.
Target: Estrogen receptor (Homo sapiens) (UniProt P03372)
Sequence (P03372 whole entry, looked up): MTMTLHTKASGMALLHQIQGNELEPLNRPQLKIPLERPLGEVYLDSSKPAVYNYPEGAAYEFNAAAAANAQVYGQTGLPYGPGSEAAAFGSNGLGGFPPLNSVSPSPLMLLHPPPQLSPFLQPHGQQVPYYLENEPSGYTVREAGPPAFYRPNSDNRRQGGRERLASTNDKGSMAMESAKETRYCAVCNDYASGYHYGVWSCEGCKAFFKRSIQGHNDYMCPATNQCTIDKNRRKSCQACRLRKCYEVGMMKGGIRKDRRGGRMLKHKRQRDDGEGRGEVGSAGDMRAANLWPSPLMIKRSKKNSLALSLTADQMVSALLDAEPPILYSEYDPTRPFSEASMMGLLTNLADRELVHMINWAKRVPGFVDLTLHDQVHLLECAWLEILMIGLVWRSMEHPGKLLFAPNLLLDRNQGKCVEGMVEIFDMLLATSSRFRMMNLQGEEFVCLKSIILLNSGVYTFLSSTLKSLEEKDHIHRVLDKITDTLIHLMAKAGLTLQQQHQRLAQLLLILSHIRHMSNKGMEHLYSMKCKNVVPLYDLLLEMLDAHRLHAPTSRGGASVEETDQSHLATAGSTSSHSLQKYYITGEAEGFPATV
Test: qHTS assay to identify small molecule agonists of the estrogen receptor alpha (ER-alpha) signaling pathway (AID 743075; calls by dose curve;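 further: HEK293 GripTite cells with ER-alpha and UAS-driven beta-lactamase reporter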; further: potency means the concentration at half of the fitted maximal effect)
Settings: HEK293 ER-alpha-UAS-bla, beta-lactamase FRET ratio, 18 h; activation: at 70.1 µM (top of the series)
On the % scale 0 is the no-effect control and ±100 the full control effect.

| Structure (SMILES) | Potency | activation |
| --- | --- | --- |
| C=CC(=O)OCC(CO)(COCC(COC(=O)C=C)(COC(=O)C=C)COC(=O)C=C)COC(=O)C=C | 10.8 µM [inconclusive] (active) | – |
| [O-][n+]1ccccc1SSc1cccc[n+]1[O-] | – | 4.38% (inactive) |
| CSc1ccc2c(c1)C(N1CCN(C)CC1)Cc1ccccc1S2 (configuration not stated) | – | -2.18% (inactive) |
| Cc1nc(-c2ccc3c(c2)CCN(CCC2CCC(NC(=O)/C=C/c4ccc(F)cc4)CC2)CC3)no1 (configuration not stated) | 9.79 µM [inconclusive] (active) | – |

Target: Estrogen receptor (Homo sapiens) (UniProt P03372)
Test: qHTS assay to identify small molecule agonists of the estrogen receptor alpha (ER-alpha) signaling pathway using the BG1 cell line (AID 743079); further: nearly all actives have a fitted effect of over 20% in size
Settings: BG1Luc4E2 cells, ERE-luciferase agonist, 22 h; at 70.3 µM (top of the series)

| Structure (SMILES) | activation |
| --- | --- |
| Cc1ccc2oc(CN(Cc3ccccc3)C(=O)Nc3c(F)cc(F)cc3F)c(-c3ccc(Cl)cc3)c2c1 | -12.5% (inactive) |
| O=C1c2c(O)ccc(Nc3ccc(CCO)cc3)c2C(=O)c2c([N+](=O)[O-])ccc(O)c21 | -6.57% (inactive) |
| COc1ccc(C(=O)/C(Br)=C\C(=O)O)cc1 | 0.472% (inactive) |
| O=C1Cc2cc(CCN3CCN(c4nsc5ccccc45)CC3)c(Cl)cc2N1 | 1.77% (inactive) and -23.7% (inactive) |
| CSc1ccc2c(c1)C(N1CCN(C)CC1)Cc1ccccc1S2 (configuration not stated) | -16.2% (inactive) |

Tested on: not listed separately
Test: qHTS assay to identify small molecule antagonists of the estrogen receptor alpha (ER-alpha) signaling pathway using the BG1 cell line (AID 743080; calls by dose curve;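 further: BG1 cells stimulated with 17beta-estradiol alongside compound; nearly all actives have a fitted effect of over 25% in size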; further: potency means the concentration at half of the fitted maximal effect)
Settings: BG1Luc4E2 ERE-luciferase antagonist mode, luminescence; series mostly up to 70.3 µM; activity change, negative = inhibition: at the top concentration
Summary of the method: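 Seeding, 24 h rest, compound transfer from DMSO, 17beta-estradiol addition, 21.5 h incubation, CellTiter-Fluor (30 min, 37 C), then ONE-Glo (30 min, room temperature): this sequence was run on BG1-Luc-4E2 reporter cells.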

| Structure (SMILES) | activity change, negative = inhibition | Potency |
| --- | --- | --- |
| Cc1ccc(-n2nc(C(C)(C)C)cc2NC(=O)Nc2ccc(OCCN3CCOCC3)c3ccccc23)cc1 | 3.97% (inactive) | – |
| Cc1ccc2oc(CN(Cc3ccccc3)C(=O)Nc3c(F)cc(F)cc3F)c(-c3ccc(Cl)cc3)c2c1 | -3.28% (inactive) | – |
| CCCCCCCCOC(=O)c1ccc(O)cc1 | -0.0303% (inactive) | – |
| Cc1cccc(CN2CCN(C(c3ccccc3)c3ccc(Cl)cc3)CC2)c1 (configuration not stated) | -0.845% [at 32.5 µM] (inactive) | – |
| O=C1c2c(O)ccc(Nc3ccc(CCO)cc3)c2C(=O)c2c([N+](=O)[O-])ccc(O)c21 | 5.29% (inactive) | – |
| Fc1ccc([C@@H]2CCNC[C@H]2COc2ccc3c(c2)OCO3)cc1 | 11.6% (inactive) | – |
| Oc1c(Cl)cc(Cl)c2cccnc12 | – | 21.1 µM (active) |
| Oc1cccc(-c2c3nc(c(-c4cccc(O)c4)c4ccc([nH]4)c(-c4cccc(O)c4)c4nc(c(-c5cccc(O)c5)c5ccc2[nH]5)CC4)C=C3)c1 | -41.1% (inactive) | – |
| CCCCCCCC[N+](CCCCCCCC)(CCCCCCCC)CCCCCCCC | – | 1.72 µM (active) |
| O=C1Cc2cc(CCN3CCN(c4nsc5ccccc45)CC3)c(Cl)cc2N1 | 5.36% (inactive) | – |
| CSc1ccc2c(c1)C(N1CCN(C)CC1)Cc1ccccc1S2 (configuration not stated) | -7.13% (inactive) | – |
| Cc1nc(-c2ccc3c(c2)CCN(CCC2CCC(NC(=O)/C=C/c4ccc(F)cc4)CC2)CC3)no1 (configuration not stated) | -9.39% [at 32.5 µM] (inactive) | – |

Tested on: not listed separately
Test: qHTS assay to identify small molecule antagonists of the estrogen receptor alpha (ER-alpha) signaling pathway using the BG1 cell line - cell viability counter screen (AID 743081);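 further: compound given together with 17beta-estradiol as the ER stimulus; nearly all actives have a fitted effect of over 45% in size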; further: potency means the concentration at half of the fitted maximal effect
Settings: BG1Luc4E2 viability, CellTiter-Fluor, 22 h; series mostly up to 70.3 µM; activity change, negative = cytotoxicity: at the top concentration

| Structure (SMILES) | activity change, negative = cytotoxicity | Potency |
| --- | --- | --- |
| Cc1ccc(-n2nc(C(C)(C)C)cc2NC(=O)Nc2ccc(OCCN3CCOCC3)c3ccccc23)cc1 | -4.32% (inactive) | – |
| Cc1ccc2oc(CN(Cc3ccccc3)C(=O)Nc3c(F)cc(F)cc3F)c(-c3ccc(Cl)cc3)c2c1 | 1.5% (inactive) | – |
| CCCCCCCCOC(=O)c1ccc(O)cc1 | – | inactive |
| CCc1cc(SCc2sc(-c3ccc(C(F)(F)F)cc3)nc2CN2CCN(c3ccc(OC)cc3)CC2)ccc1OCC(=O)O | -27.6% (inactive) | – |
| CC(C)(C)NC(=O)[C@@H]1C[C@@H]2CCCC[C@@H]2CN1C[C@@H](O)[C@H](Cc1ccccc1)NC(=O)[C@H](CC(N)=O)NC(=O)c1ccc2ccccc2n1 | – | 23.7 µM (active) and 49.2 µM (active) |
| CC(C)CCCCCCCCCCCCCCC(=O)O | -14.6% (inactive) | – |
| Cc1ccc(O)c(C(C)(C)C)c1 | – | 61 µM (active) and inactive |
| Cc1cccc(CN2CCN(C(c3ccccc3)c3ccc(Cl)cc3)CC2)c1 (configuration not stated) | -0.151% [at 32.5 µM] (inactive) | – |
| Cc1onc(-c2c(Cl)cccc2Cl)c1C(=O)N[C@@H]1C(=O)N2[C@@H]1SC(C)(C)[C@@H]2C(=O)O | 13.9% (inactive) | – |
| Oc1ccc2c(c1)-c1ccccc1C2 | 3.34% (inactive) | – |
| Oc1c(Cl)cc(Cl)c2cccnc12 | -4.98% (inactive) | – |
| Oc1cccc(-c2c3nc(c(-c4cccc(O)c4)c4ccc([nH]4)c(-c4cccc(O)c4)c4nc(c(-c5cccc(O)c5)c5ccc2[nH]5)CC4)C=C3)c1 | – | 9.44 µM (active) and 11.9 µM (active) |
| C=C(C)C(=O)OCC[N+](C)(C)C | -0.947% (inactive) | – |
| CCCCCCCC[N+](CCCCCCCC)(CCCCCCCC)CCCCCCCC | – | 24.3 µM (active) |
| COc1cccc(N)c1 | -1.72% [at 95 µM] (inactive) | – |
| CCCC1O[C@@H]2C[C@H]3[C@@H]4CCC5=CC(=O)C=C[C@]5(C)[C@H]4[C@@H](O)C[C@]3(C)[C@]2(C(=O)CO)O1 (some centres not stated) | – | inactive |
| N#CSc1ccc(N)c([N+](=O)[O-])c1 | – | 54.8 µM (active) |
| On1ccccc1=S | -3.8% (inactive) | – |
| COc1ccc(C(=O)/C(Br)=C\C(=O)O)cc1 | – | inactive |
| CCCCCCCCCCCCCCCC[N+](C)(C)CCN(Cc1ccc(OC)cc1)c1ncccn1 | -0.0511% [at 32.5 µM] (inactive) | – |
| O=C1Cc2cc(CCN3CCN(c4nsc5ccccc45)CC3)c(Cl)cc2N1 | – | inactive |
| C=CC(=O)OCC(CO)(COCC(COC(=O)C=C)(COC(=O)C=C)COC(=O)C=C)COC(=O)C=C | – | 13.5 µM (active) |
| [O-][n+]1ccccc1SSc1cccc[n+]1[O-] | -27.3% (inactive) | – |
| CSc1ccc2c(c1)C(N1CCN(C)CC1)Cc1ccccc1S2 (configuration not stated) | -1.01% (inactive) | – |
| Oc1ccc2cc(SSc3ccc4cc(O)ccc4c3)ccc2c1 | – | inactive |
| Cc1nc(-c2ccc3c(c2)CCN(CCC2CCC(NC(=O)/C=C/c4ccc(F)cc4)CC2)CC3)no1 (configuration not stated) | -2.51% [at 32.5 µM] (inactive) | – |
